Screening data as filed in PubChem.
Rows were chosen to be rich in hits. Some 3.7% of all compounds tested hit in one or more screens of this group.
BoNT F protease: BoNT F light chain protease inhibition; Multiplex microsphere protease cleavage assay, flow cytometry; inhibition, % at 10 µM; 360,000 tested, 0.22% active; AID 588497; in the data active = inhibition above about 35%, passing the limit was not always enough; inconclusive = no clear call, values can overlap the other calls
Vc quorum ag: induces V. cholerae light production without autoinducers. V. cholerae BH1578 lux reporter, luminescence, 6 h. activation, % at 18.7 µM. 350,000 tested, 0.16% active. AID 588436; in the data active = activation mostly above about 9.7%, no sharp cut-off; inconclusive = no clear call, values can overlap the other calls; inactive = mostly below about 3.7%
Anthrax LF inh2: blocks Bacillus anthracis lethal factor protease; multiplex microsphere protease cleavage assay, LF; AID 588501; inhibition, % at 10 µM; 360,000 tested, 0.12% active; P15917
BJeLR lethal: BJeLR cell viability loss. BJeLR (HRASV12) viability, CellTiter-Glo ATP luminescence, 48 h. inhibition, % (no concentration beside the values). 300,000 tested, 0.17% active. AID 1554; in the data active = inhibition above about 50%; inconclusive = no clear call, values can overlap the other calls
Autofluor counter: counter-screen for toxin protease inhibitors: compound fluorescence | compound autofluorescence counterscreen, microsphere flow cytometry; stronger effect = higher value | 360,000 tested, 3.1% active | fluorescence intensity (no concentration beside the values); in the data active = fluorescence intensity above about 16000; inconclusive = no clear call, values can overlap the other calls
BoNT A protease: blocks Botulinum neurotoxin A light chain protease; multiplex microsphere protease substrate cleavage, flow cytometry; inhibition, % at 10 µM; 360,000 tested, 0.17% active; AID 588499
A number is an active result; . = inactive; ? = inconclusive; / = no result shown; + = active, no number. Rule as the data show it, unless noted: active = inhibition above about 30%; inconclusive = no clear call, values can overlap the other calls; inactive = below that.

SMILES | BoNT F protease | Vc quorum ag | Anthrax LF inh2 | BJeLR lethal | Autofluor counter | BoNT A protease
CNc1nc(NCC2CCCCC2)c2sccc2n1 | . | . | . | / | . | .
Cc1oc(-c2ccc(Cl)cc2)nc1CN1CCCC(C(=O)NCc2ccccn2)C1 (stereo not given) | . | . | . | . | 22724 | .
COc1cccc(N2C(=O)C(CC(=O)Nc3ccccc3)N(C3CCCCC3)C2=O)c1 (stereo not given) | . | . | . | . | 19391 | .
COCCn1cc(C(=S)N2CCCCC2)c2ccccc21 | . | . | . | . | . | .
CC(C)CCn1c(=O)c(C(=O)Nc2ccccc2S(N)(=O)=O)c(O)c2ccccc21 | . | . | . | . | 22781 | .
Cc1ccc(-c2cc(C(=O)N3CCN(C(=O)c4ccco4)CC3)no2)cc1 | . | . | . | . | 20055 | .
Cc1cccc(C)c1-n1nnnc1C1(C)CCC(=O)N1CC1CCCCC1 (stereo not given) | . | / | . | / | . | .
CN1CCN(S(=O)(=O)c2cccc([N+](=O)[O-])c2)CC1 | . | . | . | / | 20528 | .
O=C(c1cccs1)n1cc(C(=S)N2CCOCC2)c2ccccc21 | . | . | . | . | 20879 | .
O=C(Nc1ccccc1NC(=O)NC1CCCCC1)NC1CCCCC1 | . | . | . | . | 16874 | ?
CCN(CC)S(=O)(=O)c1ccc2oc(C(=O)Nc3ccc(OC)cc3OC)c(C)c2c1 | . | . | . | . | 24222 | .
Cc1cc(S(=O)(=O)Nc2c(C)ccc3nsnc23)ccc1F | . | . | . | / | 16194 | .
N#Cc1c(C(F)(F)F)cc(-c2ccccc2)nc1SCCN1CCOCC1 | . | . | . | . | . | .
COC(=O)c1cccc(N2C(=O)C[C@](Sc3ccc(C)cc3)(C(=O)OC)[C@H]2c2ccccc2)c1 | . | / | . | / | . | .
O=C(NCc1cccc(Cl)c1)C1Cc2c(-c3ccccc3Oc3ccccc3)ccnc2O1 (stereo not given) | . | . | . | / | . | .
CC1(C(=O)NS(=O)(=O)c2ccccc2OC(F)(F)F)CCN1C(=O)Cc1ccccc1 (stereo not given) | . | . | . | / | . | .
CCOc1ccc(C(C)(N)C(=O)O)cc1 (stereo not given) | . | . | . | / | 22131 | ?
CC(=O)C1=CCC(c2ccco2)N(S(=O)(=O)c2ccc(C)cc2)C1 (stereo not given) | . | / | . | / | . | .
Nc1nnc(CCN2C(=O)CSC2=O)s1 | . | . | . | . | 24168 | .
Cc1nc2nc(C)n(CCN3CCOCC3)c(=O)c2c(-c2cccc([N+](=O)[O-])c2)c1C(=O)CCCCCCCCCCN1CCC(c2ccccc2)(c2ccccc2)CC1 | . | . | . | / | . | .
COc1ccc(N2C(=O)CCC2=O)cc1 | . | . | . | . | 20610 | ?
C=COCCn1c(C)c(C(=O)OCC)c2cc(O)ccc21 | . | . | . | . | 21557 | ?
COc1ccc(CCNc2nnc(Sc3nnnn3-c3ccccc3)s2)cc1OC | . | . | . | 60 | . | .
Cc1ccc(S(=O)c2snnc2C)cc1 (stereo not given) | . | . | . | . | . | .
CSc1nncc(=O)[nH]1 | . | . | . | . | 21213 | .
SMILES | BoNT F protease | Vc quorum ag | Anthrax LF inh2 | BJeLR lethal | Autofluor counter | BoNT A protease
CCOC(=O)CCc1ccc(NC(=O)/C=C/c2ccc([N+](=O)[O-])o2)cc1 | . | . | . | / | . | .
Cc1ccc(C)c(NC(=O)CNS(=O)(=O)c2ccccc2)c1 | . | . | . | . | 16924 | ?
O=C(CSc1ncccc1C(=O)O)NCCC1=CCCCC1 | . | . | . | . | 20428 | .
CCC(=O)Nc1nnc(S(=O)(=O)N(CC)c2ccc(Cl)cc2)s1 | . | . | . | . | . | .
Cc1ccc(S(=O)(=O)NCCCNC(=O)c2ccccc2)cc1 | . | . | . | . | 23361 | .
CCn1c(CNC(=O)c2cccs2)nnc1SCC(=O)NCCc1ccccc1 | . | . | . | . | 24231 | ?
CS(=O)(=O)Nc1ccccc1C(=O)Nc1ccccc1C(=O)N1CCCC1 | . | . | . | . | . | .
Cc1cc2nc(-c3ccc(F)cc3)c(CC(C)(C)C)n2c(C)c1Br | . | / | . | / | . | .
CCC(=NCCc1c[nH]c2ccccc12)c1c(O)n(C)c(=O)n(C)c1=O | . | . | . | . | 22284 | .
CCOC(=O)N(C)c1c(CC)nc2c(OCc3ccccc3OC)cccn12 | . | . | . | / | . | .
O=C(c1ccccc1F)c1cn(Cc2ccccc2)c2ccccc12 | . | . | . | . | 22262 | .
O=C(CCN1C(=O)/C(=C/c2ccccc2)SC1=S)Nc1cccnc1 | . | . | . | . | . | .
c1ccc(-c2noc(-c3ccc4c(c3)OCO4)n2)nc1 | . | . | . | 92 | . | .
Cc1nc([N+](=O)[O-])c(Sc2nc3ccccc3[nH]2)n1Cc1ccccc1 | . | . | . | . | . | .
CC1CCc2cc(F)ccc2N1C(=O)CSc1nnc(-c2cccs2)n1C (stereo not given) | . | . | . | . | 23587 | ?
Cc1c(NC(=O)c2cc3ccccc3o2)cccc1-n1cnnn1 | . | . | . | / | . | .
N=c1c2c(n(Cc3ccc(Cl)cc3)c3c1CCC3)CCC2 | . | . | . | . | 20485 | .
CC(=O)N1N=C(c2ccc3nccnc3c2)CC1c1ccccc1 (stereo not given) | . | . | . | . | 20160 | .
Cc1noc(C)c1C(=O)N1CCN(Cc2ccccc2)CC1 | . | . | . | . | . | .
CC(=O)Nc1cc2c3c(cccc3c1)-c1ccccc1-2 | . | . | . | / | . | .
COC(=O)COc1ccc(S(=O)(=O)NCCC2=CCCCC2)cc1C | . | . | . | . | 22566 | .
O=C(CSc1nc(-c2ccco2)cc(C(F)(F)F)n1)Nc1ccc2c(c1)CCC2 | . | . | . | . | . | .
O=C(O)c1cccc(Nc2nc(N3CCOCC3)nc(N3CCOCC3)n2)c1 | . | . | . | . | 22856 | .
CCCCOc1cccc(-c2nnc(N)s2)c1 | . | . | . | . | . | .
CCc1nc(NCc2cccnc2)c2oc3ccccc3c2n1 | . | . | . | . | 16165 | .
SMILES | BoNT F protease | Vc quorum ag | Anthrax LF inh2 | BJeLR lethal | Autofluor counter | BoNT A protease
FC(F)(F)c1cnc(N2CCSCC2)c(Cl)c1 | . | . | . | . | . | .
CC(=O)/C(N=Nc1cccc(C(F)(F)F)c1)=C(\C)O | . | . | . | . | . | .
COCCOC(=O)c1c(C)n(C)c2ccc(OC(=O)c3cccs3)cc12 | . | . | . | / | 16814 | .
CCc1nc(SCC(=O)c2ccc(Cl)s2)c2oc3ccccc3c2n1 | . | . | . | . | 16776 | .
O=C(N/C(=C/c1cccc(Br)c1)C(=O)N1CCCCC1)c1ccco1 | . | . | . | / | . | .
COc1ccc(N/C=C2/CCCCC2=O)cc1 | . | . | . | / | 21936 | .
CCN(Cc1ccccc1)C(=O)Cn1c(=O)n(CC(=O)NCc2ccco2)c(=O)c2sccc21 | . | . | . | . | 21886 | .
CCOCCc1nnc(NC(=O)Cc2ccc(Br)cc2)s1 | . | . | . | . | 23584 | .
